Screens: PubChem BioAssay, Broad Institute
YB-1 expression = inhibitors of YB-1 gene expression, primary screen, cell-based, fluorescence | U2OS, qRT-PCR YB-1 vs CDIP delta delta Cp, 16 h; stronger effect = higher value; zero = DMSO, each unit about twofold | delta delta Cp (YB-1 minus CDIP) (test concentration not listed) | 30,000 tested, 0.37% active;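 active means delta delta Cp rounded down to an integer at or above 3, about 3 SD of DMSO wells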;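 further: higher means less YB-1 transcript or more CDIP transcript relative to DMSO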
PD-1 reversal = activators reversing PD-1 mediated T-cell inhibition, primary screen, luminescence, primary human CD4 T cells, PD-L1 beads. CellTiter-Glo 96 h. activation, % (concentration not given with the values). 29,000 tested, under 10 active. AID 2316, 2010; call rule not given here
ROS inducer = ROS inducers in U2OS cancer cells, primary screen, cell-based, H2DCF-DA fluorescence | U2OS ROS induction | AID 624156, 2012 | ROS induction (% of piperlongumine), % at 10 µM | 46,000 tested, 2% active; in the data active means ROS induction above about 79%, passing the limit was not always enough; inconclusive means no clear call, values can overlap the other calls
NOMO-1 viab = NOMO-1 AML cell viability reduction, primary screen, STK33 inhibitor project, CellTiter-Glo luminescence; AID 2330, 2010; inhibition, % (test concentration not listed); 37,000 tested, 7.5% active; NOMO-1 AML viability, 72 h; in the data active means inhibition above about 80%; inconclusive means no clear call, values can overlap the other calls
Of the large screens only hits and unclear results are named; the others gave an inactive call. This excerpt belongs to a sample that is enriched for hits.

CCn1c(SCC(=O)Nc2ccc(Cl)c(Cl)c2)nnc1-c1cc2cccc(OC)c2o1	NOMO-1 viab 100 (no result: YB-1 expression, PD-1 reversal, ROS inducer)
C=C(C)C(=O)O[C@H]1C[C@@]2(C)OC(=CC2=O)/C(COC(C)=O)=C\[C@H]2OC(=O)C(=C)C12 (some centres not stated)	NOMO-1 viab 120
C[C@@H]1CN([C@@H](C)CO)C(=O)c2cccc(NS(=O)(=O)c3ccc(Cl)cc3)c2O[C@@H]1CN(C)Cc1ccc(Cl)c(Cl)c1	none
COC(=O)c1cc(NC(=O)c2cccc(Cl)c2)cc(C(=O)OC)c1	none (no result: YB-1 expression, PD-1 reversal, NOMO-1 viab)
CCCN1CC=C2C(C#N)=C(N)C(C#N)(C#N)C3(C(=O)Nc4ccccc43)C2C1 (configuration not stated)	none
Fc1ccc(Nc2nc3ccccc3nc2Nc2ccc(F)cc2)cc1	NOMO-1 viab 135
C[C@@H]1CN([C@@H](C)CO)C(=O)c2cc(NC(=O)Cc3cn(C)c4ccccc34)ccc2O[C@H]1CN(C)C(=O)Nc1cccc2ccccc12	none
CCn1c(SCC(=O)Nc2cc(C)c(C)cc2Br)nnc1-c1ccccc1F	none (no result: YB-1 expression)
COc1ccc(/C=C2\SC(=S)N(CCCC(=O)O)C2=O)cc1OC	ROS inducer 137.6
COc1cc(NC(=O)Cn2nnc(-c3ccccc3Cl)n2)cc(OC)c1OC	none (no result: YB-1 expression)
C[C@@H]1CN([C@@H](C)CO)C(=O)c2cc(NC(=O)Cc3cn(C)c4ccccc34)ccc2O[C@H]1CN(C)Cc1ccncc1	NOMO-1 viab 109
Oc1c(C(Nc2ccccn2)c2cccc(OC3CCCC3)c2)ccc2cccnc12 (configuration not stated)	NOMO-1 viab 114.2 (no result: YB-1 expression)
COc1cc2c(cc1-c1coc3cc(O[C@@H]4O[C@H](CO)[C@@H](O)[C@H](O)[C@H]4O)ccc3c1=O)OCO2	none
Cc1ccc(S(=O)(=O)N(C)C[C@@H]2Oc3ccc(NC(=O)C4CC4)cc3CC(=O)N([C@@H](C)CO)C[C@@H]2C)cc1	NOMO-1 viab 84.5
O=C(Nc1cc2c(ccc3ccccc32)oc1=O)c1ccccc1	YB-1 expression 3.29
C[C@H]1CN([C@@H](C)CO)C(=O)Cc2cc(NC(=O)Nc3ccccc3)ccc2O[C@H]1CN(C)CC1CCCCC1	NOMO-1 viab 90
C[C@@H]1CN([C@@H](C)CO)C(=O)c2cccc(NC(=O)Nc3ccc4c(c3)OCO4)c2O[C@@H]1CN(C)Cc1ccc(C(=O)Nc2ccccc2N)cc1	NOMO-1 viab 141.6
C[C@@H]1CN([C@@H](C)CO)C(=O)Cc2cc(NC(=O)c3ccncc3)ccc2O[C@@H]1CN(C)Cc1ccc(C(=O)Nc2ccccc2N)cc1	none
COc1cc(OC)cc(-c2nnc(SCc3cccc(C(=O)O)c3)o2)c1	none (no result: YB-1 expression)
C[C@@H]1CN([C@H](C)CO)C(=O)c2cccc(NC(=O)Nc3ccc(F)cc3)c2O[C@H]1CN(C)Cc1ccc(C(=O)O)cc1	none
Cc1ccc(S(=O)(=O)N(C)C[C@@H]2Oc3ccc(NC(=O)NC(C)C)cc3CC(=O)N([C@@H](C)CO)C[C@@H]2C)cc1	NOMO-1 viab 98.1
O=C(N/N=C/c1cc(Br)cc(Br)c1O)c1ccccc1O	none (no result: PD-1 reversal, NOMO-1 viab)
C[C@@H]1CN([C@H](C)CO)C(=O)Cc2cc(NC(=O)Cn3cnnn3)ccc2O[C@@H]1CN(C)Cc1ccc(C(F)(F)F)cc1	ROS inducer 87 (no result: PD-1 reversal)
CC(C)c1cc(NC2CCCCC2)n2c(nc3ccccc32)c1C#N	ROS inducer 163.6 (no result: YB-1 expression, PD-1 reversal, NOMO-1 viab)
Nc1ncnc2c1ncn2C1OC(CO)[C@H](O)[C@@H]1S (some centres not stated)	none
COc1ccc(NC(=O)Nc2cccc3c2O[C@H](CN(C)Cc2ccccc2)[C@H](C)CN([C@@H](C)CO)C3=O)cc1	none
O=C1/C(=C/c2ccc3ccccc3c2)COc2ccccc21	ROS inducer 103, NOMO-1 viab 113
C/C(=N\O)c1ccc2c(c1)CCO2	none
C[C@@H]1CN([C@H](C)CO)C(=O)Cc2cc(NC(=O)Nc3ccc(F)cc3)ccc2O[C@@H]1CN(C)Cc1ccc(C(F)(F)F)cc1	NOMO-1 viab inconclusive
C[C@@H]1CN([C@@H](C)CO)C(=O)c2cc(NC(=O)Nc3ccc(C(F)(F)F)cc3)ccc2O[C@@H]1CN(C)S(=O)(=O)c1cccs1	NOMO-1 viab 109
Cc1cc2nc(SCC(=O)NN)[nH]c2cc1C	none
CC1=NN(C(=O)CSc2nc3ccccc3s2)C(C)(O)C1 (configuration not stated)	none (no result: YB-1 expression, PD-1 reversal, NOMO-1 viab)
CCCN(CCC)S(=O)(=O)c1ccc(C(=O)NN)cc1	ROS inducer inconclusive
C[C@H]1CN([C@@H](C)CO)C(=O)c2cc(NS(=O)(=O)c3ccccc3)ccc2O[C@H]1CN(C)Cc1ccc(Oc2ccccc2)cc1	none
O=c1cc(-c2ccccc2)nc2nc(NCc3cccc([N+](=O)[O-])c3)[nH]n12	none (no result: YB-1 expression)
C[C@@H]1CN([C@H](C)CO)C(=O)c2cccc(NC(=O)Nc3ccc(F)cc3)c2O[C@H]1CN(C)Cc1ccccc1	NOMO-1 viab 100
COC(=O)COc1cccc(NC(=O)c2ccc(Cl)cc2)c1	NOMO-1 viab 114 (no result: YB-1 expression, PD-1 reversal, ROS inducer)
C=C(C(=O)O[C@H]1C/C=C(/C)C[C@H](O)[C@H]2[C@H](C)C(=O)O[C@@H]2/C=C\1C)[C@@H]1CCC(=C)[C@@H]2C[C@H](O[C@@H]3O[C@H](COC(=O)CC(=O)O)[C@@H](O)[C@H](O)[C@H]3O)C(=C)[C@@H]2C1	NOMO-1 viab 105
C=CCN1CCc2c(cc(O)c(O)c2Cl)C(c2ccccc2)C1 (configuration not stated)	NOMO-1 viab 117 (no result: PD-1 reversal)
COc1ccc(C2=NN(S(C)(=O)=O)C(c3ccccc3OC)C2)cc1 (configuration not stated)	ROS inducer 163.5
CN(C)c1ccc(/C=C2\C(=O)Nc3ccccc32)c2ccccc12	NOMO-1 viab 86
COc1ccc(S(=O)(=O)NCc2ccccc2)cc1-c1nnc2c3ccccc3c(C)nn12	NOMO-1 viab 116 (no result: YB-1 expression, PD-1 reversal, ROS inducer)
C[C@H]1CN([C@@H](C)CO)C(=O)c2cc(NC(=O)Nc3ccc(C(F)(F)F)cc3)ccc2O[C@@H]1CN(C)S(=O)(=O)c1cccs1	NOMO-1 viab 94 (no result: PD-1 reversal)
Cc1cc(C(=O)Nc2cccc3c2O[C@@H](CN(C)Cc2ccc(Cl)c(Cl)c2)[C@@H](C)CN([C@H](C)CO)C3=O)n(C)n1	NOMO-1 viab 92
C[C@H]1CN([C@@H](C)CO)C(=O)c2cccc(N(C)C)c2O[C@@H]1CN(C)Cc1ccc(Cl)c(Cl)c1	none
C[C@@H]1CN([C@@H](C)CO)C(=O)c2cccc(NC(=O)C3CCCCC3)c2O[C@H]1CN(C)CC1CCCCC1	NOMO-1 viab 95 (no result: PD-1 reversal)
CN1CCN(NC(=O)CCN2C(=O)/C(=C\c3ccccc3)SC2=S)CC1	none
O=C(CCCn1sc2ccccc2c1=O)NCc1cccs1	none (no result: YB-1 expression, PD-1 reversal, NOMO-1 viab)
C[C@@H]1CN([C@H](C)CO)C(=O)Cc2cc(NC(=O)Nc3ccc(C(F)(F)F)cc3)ccc2O[C@H]1CN(C)CC1CCCCC1	NOMO-1 viab 116
Cc1cc(/C=C2/SC(=O)N(C(C)C)C2=O)c(C)n1-c1ccncc1	YB-1 expression 9.6
C[C@@H]1CCCCO[C@@H](CN(C)CC2CCCCC2)[C@@H](C)CN([C@H](C)CO)C(=O)c2cc(NC(=O)Nc3ccc(F)cc3)ccc2O1	NOMO-1 viab 115
C[C@@H]1CN([C@H](C)CO)C(=O)Cc2cc(NC(=O)c3ccncc3)ccc2O[C@@H]1CN(C)Cc1ccc(C(=O)Nc2ccccc2N)cc1	none
C[C@@H]1CCCCO[C@H](CN(C)CC2CCCCC2)[C@@H](C)CN([C@H](C)CO)C(=O)c2cc(NC(=O)Nc3ccccc3)ccc2O1	NOMO-1 viab inconclusive (no result: PD-1 reversal)
COc1ccc(NC(=O)Nc2cccc3c2O[C@@H](CN(C)Cc2ccc(C(=O)O)cc2)[C@@H](C)CN([C@@H](C)CO)C3=O)cc1	none
COc1ccc(CN(C)C[C@@H]2Oc3ccc(NS(=O)(=O)c4ccc(OC)cc4)cc3CC(=O)N([C@H](C)CO)C[C@@H]2C)cc1	none
